{"source": "the supplement of paper PMC6607015", "note": "Where a name gives a salt, the structure may show the parent alone."}
{"system": "HeLa MZ", "assay": "LBPA endosome anti-LBPA integrated intensity (sum per cell), Z-score; higher = more LBPA staining", "conditions": "compound concentration in added solution (µM; 5 µl added to 20 µl cells): 10; 18 h", "procedure,_shortened": "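Each value is a Z-score normalised in AcuityXpress from per-cell integrated LBPA or filipin intensity, taken over the whole cell or within LBPA endosomes. Duplicate 384-well imaging plates held 5 µl of 10 µM compound solution, onto which 3,500 HeLa MZ or A431 cells in 20 µl were seeded per well. After 18 h the cells were fixed in 4% PFA, stained with 6C4 anti-LBPA antibody, filipin, propidium iodide and CellTracker green, imaged four times per well at 20× and segmented in MetaXpress.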"}
{"smiles": "COc1ccc(NS(=O)(=O)c2ccc(N)cc2)nn1", "note": "[Sulfamethoxypyridazine]", "LBPA endosome anti-LBPA integrated intensity (z-score)": -1.31}
{"smiles": "CCC(=O)O[C@]1(C(=O)SCF)[C@H](C)C[C@H]2[C@@H]3C[C@H](F)C4=CC(=O)C=C[C@]4(C)[C@@]3(F)[C@@H](O)C[C@@]21C", "note": "[Fluticasone propionate]", "LBPA endosome anti-LBPA integrated intensity (z-score)": 0.00943}
{"smiles": "O=C(O)CCNC(=O)c1ccc(/N=N/c2ccc(O)c(C(=O)O)c2)cc1", "note": "[Balsalazide Sodium]", "LBPA endosome anti-LBPA integrated intensity (z-score)": -0.755}
{"smiles": "CC(C)(C)NC[C@H](O)c1ccc(O)c(CO)c1", "note": "[Levalbuterol hydrochloride]", "LBPA endosome anti-LBPA integrated intensity (z-score)": -1.22}
{"smiles": "NC(CO)C(=O)NNCc1ccc(O)c(O)c1O", "note": "(stereo not given) [Benserazide hydrochloride]", "LBPA endosome anti-LBPA integrated intensity (z-score)": 0.144}
{"smiles": "Cc1ccc(NC(=O)c2ccc(CN3CCN(C)CC3)cc2)cc1Nc1nccc(-c2cccnc2)n1", "note": "[Imatinib]", "LBPA endosome anti-LBPA integrated intensity (z-score)": 1.01}
{"smiles": "Cc1cc2c(cc1S(N)(=O)=O)S(=O)(=O)CCC2", "note": "[Meticrane]", "LBPA endosome anti-LBPA integrated intensity (z-score)": -0.455}
{"smiles": "O=C1O[C@H]([C@@H](O)CO)C(O)=C1O", "note": "[Ascorbic acid]", "LBPA endosome anti-LBPA integrated intensity (z-score)": -0.991}
{"smiles": "N=C(N)NCC1COC2(CCCCC2)O1", "note": "(stereo not given) [Guanadrel sulfate]", "LBPA endosome anti-LBPA integrated intensity (z-score)": -0.453}
{"smiles": "CC[N+](C)(CC)CCOC(=O)C1c2ccccc2Oc2ccccc21", "note": "[Methantheline bromide]", "LBPA endosome anti-LBPA integrated intensity (z-score)": -0.164}
{"smiles": "CO/N=C(\\C(=O)N[C@@H]1C(=O)N2C(C(=O)O)=C(COC(N)=O)CS[C@H]12)c1ccco1", "note": "[Cefuroxime sodium salt]", "LBPA endosome anti-LBPA integrated intensity (z-score)": -0.812}
{"smiles": "O=C(OCC(O)CO)c1ccccc1Nc1ccnc2cc(Cl)ccc12", "note": "(stereo not given) [Glafenine hydrochloride]", "LBPA endosome anti-LBPA integrated intensity (z-score)": 1.9}
{"smiles": "C[C@@H]1NC(=O)NC1=O", "note": "[Methylhydantoin-5-(L)]", "LBPA endosome anti-LBPA integrated intensity (z-score)": 0.559}
{"smiles": "CC1(C)O[C@@H]2C[C@H]3[C@@H]4C[C@H](F)C5=CC(=O)CC[C@]5(C)[C@H]4[C@@H](O)C[C@]3(C)[C@]2(C(=O)CO)O1", "note": "[Flurandrenolide]", "LBPA endosome anti-LBPA integrated intensity (z-score)": -0.763}
{"smiles": "C/C(=C(\\CCOP(=O)(O)O)SC(=O)c1ccccc1)N(C=O)Cc1cnc(C)nc1N", "note": "[Benfotiamine]", "LBPA endosome anti-LBPA integrated intensity (z-score)": -0.653}
{"smiles": "CN1CCN(CCCN2c3ccccc3Sc3ccc(S(=O)(=O)N(C)C)cc32)CC1", "note": "[Thioproperazine dimesylate]", "LBPA endosome anti-LBPA integrated intensity (z-score)": 1.97}
{"smiles": "CN(C)CCOC(=O)C(c1ccccc1)C1(O)CCCC1", "note": "(stereo not given) [Cyclopentolate hydrochloride]", "LBPA endosome anti-LBPA integrated intensity (z-score)": 0.664}
{"smiles": "Clc1cccc(Cl)c1NC1=NCCN1", "note": "[Clonidine hydrochloride]", "LBPA endosome anti-LBPA integrated intensity (z-score)": -0.0581}
{"smiles": "CCN(CC)CCc1nc(-c2ccccc2)no1", "note": "[Oxalamine citrate salt]", "LBPA endosome anti-LBPA integrated intensity (z-score)": 0.162}
{"smiles": "N[C@H]1CONC1=O", "note": "[(S)-(-)-Cycloserine]", "LBPA endosome anti-LBPA integrated intensity (z-score)": -0.138}
{"smiles": "O=C(c1ccc(F)cc1)C1CCN(CCn2c(=O)[nH]c3ccccc3c2=O)CC1", "note": "[Ketanserin tartrate hydrate]", "LBPA endosome anti-LBPA integrated intensity (z-score)": 0.294}
{"smiles": "C[N+](C)(CCOc1ccccc1)Cc1ccccc1.O=C([O-])c1cc2ccccc2cc1O", "note": "[Bephenium hydroxynaphthoate]", "LBPA endosome anti-LBPA integrated intensity (z-score)": 0.146}
{"smiles": "O=C1CCc2ccc(OCCCCN3CCN(c4cccc(Cl)c4Cl)CC3)cc2N1", "note": "[Aripiprazole]", "LBPA endosome anti-LBPA integrated intensity (z-score)": 2.8}
{"smiles": "Nc1nc(F)nc2c1ncn2[C@@H]1O[C@H](CO)[C@@H](O)[C@@H]1O", "note": "[Fludarabine]", "LBPA endosome anti-LBPA integrated intensity (z-score)": 1.27}
{"smiles": "CN1CCc2cccc3c2[C@H]1Cc1ccc(O)c(O)c1-3", "note": "[R(-) Apomorphine hydrochloride hemihydrate]", "LBPA endosome anti-LBPA integrated intensity (z-score)": 0.867}
{"smiles": "C[C@]12CCC(=O)C=C1C=C[C@@H]1[C@@H]2CC[C@@]2(C)[C@H]1CC[C@@]21CCC(=O)O1", "note": "[Canrenone]", "LBPA endosome anti-LBPA integrated intensity (z-score)": 1.1}
{"smiles": "CN(C)[C@@H]1C(O)=C(C(N)=O)C(=O)[C@@]2(O)C(O)=C3C(=O)c4c(O)cccc4[C@@](C)(O)[C@H]3C[C@@H]12", "note": "[Tetracycline hydrochloride]", "LBPA endosome anti-LBPA integrated intensity (z-score)": 0.0873}
{"smiles": "Cc1onc(-c2c(F)cccc2Cl)c1C(=O)N[C@@H]1C(=O)N2[C@@H]1SC(C)(C)[C@@H]2C(=O)O", "note": "[Flucloxacillin sodium]", "LBPA endosome anti-LBPA integrated intensity (z-score)": 0.147}
{"smiles": "CC1(C)S[C@@H]2[C@H](NC(=O)Cc3ccccc3)C(=O)N2[C@H]1C(=O)O", "note": "[Benzylpenicillin sodium]", "LBPA endosome anti-LBPA integrated intensity (z-score)": 1.42}
{"smiles": "COc1ccc2c(c1)C(=O)N(CCc1ccc(S(=O)(=O)NC(=O)NC3CCCCC3)cc1)C(=O)C2(C)C", "note": "[Gliquidone]", "LBPA endosome anti-LBPA integrated intensity (z-score)": 0.216}
{"smiles": "CCCCC[C@H](O)/C=C/[C@@H]1[C@@H](C/C=C\\CCCC(=O)O)[C@@H](O)C[C@H]1O", "note": "[Dinoprost trometamol]", "LBPA endosome anti-LBPA integrated intensity (z-score)": -0.303}
{"smiles": "CCN(Cc1ccncc1)C(=O)C(CO)c1ccccc1", "note": "(stereo not given) [Tropicamide]", "LBPA endosome anti-LBPA integrated intensity (z-score)": -0.535}
{"smiles": "CCN(CC)CCOc1ccc(C(=C(Cl)c2ccccc2)c2ccccc2)cc1", "note": "[Clomiphene citrate (Z,E)]", "LBPA endosome anti-LBPA integrated intensity (z-score)": 0.54}
{"smiles": "CC(=O)c1ccc2c(c1)N(CCCN(C)C)c1ccccc1S2", "note": "[Acetopromazine maleate salt]", "LBPA endosome anti-LBPA integrated intensity (z-score)": 2.14}
{"smiles": "Cn1c(=O)c2c(ncn2CC(O)CO)n(C)c1=O", "note": "(stereo not given) [Diprophylline]", "LBPA endosome anti-LBPA integrated intensity (z-score)": -0.754}
